# In PubChem BioAssay (Tox21):
# Results filed as inconclusive are left out. Where a call stands in place of a potency, no number is given. Activity calls are given as the source filed them. Unless noted, calls come from the whole dose curve; as a rule, active = well fitted curve in the direction sought with a large enough effect in the repeat runs; inconclusive = weak or mixed curves; inactive = no such curve, though single readings can be large; an effect the other way counts as inactive or inconclusive.
# Legend:
# [1] = qHTS assay to identify small molecule agonists of the sonic hedgehog signaling (Shh) pathway (AID 1259368; calls by dose curve;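 note: NIH/3T3-derived 3T3Gli1-Luc cells carrying a stable Gli1-driven firefly luciferase reporter; series mostly up to about 92 µM; nearly all actives have a fitted effect of over 15% in size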)
# How it was run: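 Quantitative high-throughput format using a Gli1-driven firefly luciferase reporter line derived from NIH/3T3 cells. After a 24 hr compound treatment at 37 C and 5% CO2, luminescence reported Gli1 response element activity.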
# [2] = biological target: Estrogen receptor beta (Homo sapiens) (UniProt Q92731); experiment: qHTS assay to identify small molecule agonists of the estrogen receptor beta (ER-beta) signaling pathway (AID 1259377; active = well fitted activation curve with a large enough effect in the signal ratio in the repeat runs, not every such curve was filed as active; the % refers to the signal ratio)
# How it was run: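 Ratiometric beta-lactamase FRET read-out came after 2 h substrate loading at room temperature. It followed 16 h compound treatment at 37C of GripTite HEK293T cells carrying a UAS-bla reporter, plated in 2% charcoal-stripped FBS medium.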
# [3] = qHTS assay to identify small molecule agonists of the androgen receptor (AR) signaling pathway in the presence of an antagonist - cell viability counter screen (AID 1259379); note: nearly all actives have a fitted effect of over 25% in size; note: potency is the fitted concentration of half-maximal effect
# How it was run: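 Nilutamide-containing (3.0uM final) MDA-kb2 cultures, 3,000 cells/well, were treated with compounds across 15 concentrations. After 16 hr at 37C with no CO2, cell viability was determined by CellTiter-Fluor fluorescence in the luciferase assay wells.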
# [4] = qHTS assay to identify small molecule agonists of the estrogen receptor beta (ER-beta) signaling pathway - cell viability counter screen (AID 1259380); note: nearly all actives have a fitted effect of over 30% in size; note: potency is the fitted concentration of half-maximal effect
# How it was run: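 Steps: plate ER-beta-UAS-bla HEK293T cells, rest 6 hr; add compounds in DMSO; incubate 16 hr at 37C, 5% CO2; add FRET substrate 2 hr; add CellTiter-Glo, wait 30 min at room temperature; read luminescence.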
# [5] = qHTS assay to identify small molecule antagonists of the estrogen receptor beta (ER-beta) signaling pathway - cell viability counter screen (AID 1259382); note: series mostly up to about 92 µM; nearly all actives have a fitted effect of over 55% in size
# How it was run: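 Viability is scored by CellTiter-Glo luminescence (30 min, room temperature) in ER-beta-UAS-bla HEK293T wells already read for reporter fluorescence. Compound exposure lasts 16 hr at 37C alongside 1nM 17-beta-estradiol in charcoal-stripped serum medium.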
# [6] = biological target: Estrogen receptor (Homo sapiens) (UniProt P03372); experiment: qHTS assay to identify small molecule agonists of the estrogen receptor alpha (ER-alpha) signaling pathway in the presence of an antagonist (AID 1259383; calls by dose curve; note: top concentration of the series differs between compounds; nearly all actives have a fitted effect of over 15% in size)
# How it was run: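 Readout was ERE-driven luciferase luminescence in VM7Luc4E2 cells, which express full-length ER-alpha endogenously. Compounds were tested at 15 concentrations for 22hr alongside 10.0nM ICI-182,780 (final concentration).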
# [7] = qHTS assay to identify small molecule agonists or antagonists of the thyroid stimulating hormone receptor (TSHR) signaling pathway - wild type cell line counter screen (AID 1259384; calls by dose curve)
# How it was run: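 Wild-type HEK293 cells were plated 18 h at 37 C/5% CO2, pin-dosed with compound plus Ro20-1724 medium, held 30 min at room temperature, then given cAMP-d2 and anti-cAMP-cryptate; fluorescence was read after 1 h. Fifteen concentrations, triplicate.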
# [8] = biological target: Thyrotropin receptor (Homo sapiens) (UniProt P16473); experiment: qHTS assay to identify small molecule antagonists of the thyroid stimulating hormone receptor (TSHR) signaling pathway (AID 1259385; calls by dose curve; note: nearly all actives have a fitted effect of over 20% in size)
# How it was run: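 TSHR-HEK293 cells were plated and held 18 h at 37C/5% CO2, then given compound plus Ro20-1724 and stimulated with TSH at 1.5 ng/mL final. After 30 min at room temperature, cAMP was detected with cAMP-d2/anti-cAMP-cryptate (1 h) by fluorescence.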
# [9] = qHTS assay to identify small molecule agonists of the estrogen receptor alpha (ER-alpha) signaling pathway in the presence of an antagonist - cell viability counter screen (AID 1259386);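 note: cells exposed to compounds for 22 h at 37 °C before the viability read; nearly all actives have a fitted effect of over 30% in size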; note: potency is the fitted concentration of half-maximal effect
# How it was run: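 In this counter screen, compound effects on VM7Luc4E2 viability were tested in the presence of the antagonist ICI-182,780 at 10.0nM final. Compounds were dosed at 15 concentrations, exposure lasted 22hr, and the CellTiter-Fluor signal was read.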
# [10] = biological target: Progesterone receptor (Homo sapiens) (UniProt P06401); experiment: qHTS assay to identify small molecule agonists of the progesterone receptor (PR) signaling pathway (AID 1346784; calls by dose curve; note: nearly all actives have a fitted effect of over 30% in size)
# How it was run: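 Agonist qHTS: compounds pinned onto 3,000 PR-UAS-bla HEK 293T cells per well in charcoal-stripped serum medium, 16hr at 37C, then beta-lactamase activity measured by LiveBLAzer FRET fluorescence after 2 hours at room temperature.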
# [11] = biological target: Progesterone receptor (Homo sapiens) (UniProt P06401); experiment: qHTS assay to identify small molecule antagonists of the progesterone receptor (PR) signaling pathway (AID 1346795; active = well fitted inhibition curve with a large enough effect in the signal ratio in the repeat runs, not every such curve was filed as active; the % refers to the signal ratio; note: potency is the fitted concentration of half-maximal effect)
# How it was run: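 Antagonist mode with agonist R5020 at 1 nM final and 16 hr incubation at 37C. Reporter was beta-lactamase driven by UAS in HEK293T (PR-UAS-bla), 2% charcoal-stripped serum; signal from LiveBLAzer FRET substrate, 2 hr at room temperature.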
# [12] = qHTS assay to identify small molecule antagonists of the progesterone receptor (PR) signaling pathway - cell viability counter screen (AID 1346798); note: nearly all actives have a fitted effect of over 50% in size; note: potency is the fitted concentration of half-maximal effect
# How it was run: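 Cytotoxicity read as CellTiter-Glo luminescence (30 min, room temperature) in the same wells as the beta-lactamase readout. HEK293T PR-UAS-bla cells in charcoal-stripped 2% FBS received compound and R5020, then 16 h at 37C, 5% CO2.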
# [13] = qHTS assay to identify small molecule agonists of the progesterone receptor (PR) signaling pathway - cell viability counter screen (AID 1346799; calls by dose curve; note: nearly all actives have a fitted effect of over 45% in size)
# How it was run: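 Cytotoxicity measured by CellTiter-Glo luminescence (30 min, RT) in the same wells as the PR beta-lactamase agonist read. Those HEK293T cells had 16 h compound treatment at 37 C in 2% charcoal-stripped FBS medium.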
# [14] = qHTS assay to identify small molecule antagonists of the TGF-beta/Smad signaling pathway - cell viability counter screen (AID 1346824); note: nearly all actives have a fitted effect of over 50% in size
# How it was run: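 SBE-bla HEK 293T cells were plated overnight at 37 C, then given compounds in DMSO plus TGF-beta1 (added as 0.25 ng/mL solution) for 5 hr. After the bla read, CellTiter-Glo was added to the same wells and luminescence read after 30 min at room temperature.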
# [15] = qHTS assay to identify small molecule agonists of the TGF-beta/Smad signaling pathway - cell viability counter screen (AID 1346829); note: top concentration of the series differs between compounds; nearly all actives have a fitted effect of over 45% in size
# How it was run: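 Tox21 qHTS format: SBE-bla HEK 293T cells treated with DMSO-dissolved compounds for 5 hr; CellTiter-Glo luminescence after 30 min at room temperature.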
# [16] = qHTS assay to identify small molecule agonists of the TGF-beta/Smad signaling pathway (AID 1346859; active = well fitted activation curve with a large enough effect in the signal ratio in the repeat runs, not every such curve was filed as active; the % refers to the signal ratio; note: series mostly up to about 77 µM)
# How it was run: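 Fluorescence (ex 405 nm; em 460 and 530 nm) was read 2 h after LiveBLAzer FRET substrate at RT. The preceding compound treatment of overnight-plated SBE-bla HEK293T cells lasted 5 h at 37 C.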
# [17] = biological target: Thyrotropin-releasing hormone receptor (Homo sapiens) (UniProt P34981); experiment: qHTS assay to identify small molecule antagonists of the thyrotropin-releasing hormone receptor (TRHR) signaling pathway (AID 1346877; active = well fitted inhibition curve with a large enough effect in the repeat runs, not every such curve was filed as active; note: series mostly up to about 51 µM)
# How it was run: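 Kinetic fluorescence (3 min, 1 s resolution) following stimulation with TRH at 1 nM final; HEK293 cells bearing human TRHR; 5 min compound preincubation at RT; concentration-response over 15 points, triplicates.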
# [18] = biological target: Estrogen receptor beta (Homo sapiens) (UniProt Q92731); experiment: qHTS assay to identify small molecule antagonists of the estrogen receptor beta (ER-beta) signaling pathway (AID 1259378; active = well fitted inhibition curve with a large enough effect in the signal ratio in the repeat runs, not every such curve was filed as active; the % refers to the signal ratio; note: potency is the fitted concentration of half-maximal effect)
# How it was run: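 ER-beta-UAS-bla HEK293T (GripTite) cells in 2% charcoal-stripped FBS medium were preincubated 6 hr at 37C, dosed with compound, then stimulated with 1 nM E2 (final) for 16 hr; beta-lactamase reporter read by B/G FRET fluorescence after 2 hr substrate loading.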
# [19] = biological target: Androgen receptor (Homo sapiens) (UniProt P10275); experiment: qHTS assay to identify small molecule agonists of the androgen receptor (AR) signaling pathway in the presence of an antagonist (AID 1259381; calls by dose curve; note: nearly all actives have a fitted effect of over 15% in size)
# How it was run: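 Reporter-gene luminescence from MDA-kb2 cells exposed 16hr at 37C (0% CO2) to 15-point compound titrations with 3.0uM final nilutamide as AR antagonist.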
# Chain of Estrogen receptor beta (Homo sapiens) (Q92731 whole entry, looked up): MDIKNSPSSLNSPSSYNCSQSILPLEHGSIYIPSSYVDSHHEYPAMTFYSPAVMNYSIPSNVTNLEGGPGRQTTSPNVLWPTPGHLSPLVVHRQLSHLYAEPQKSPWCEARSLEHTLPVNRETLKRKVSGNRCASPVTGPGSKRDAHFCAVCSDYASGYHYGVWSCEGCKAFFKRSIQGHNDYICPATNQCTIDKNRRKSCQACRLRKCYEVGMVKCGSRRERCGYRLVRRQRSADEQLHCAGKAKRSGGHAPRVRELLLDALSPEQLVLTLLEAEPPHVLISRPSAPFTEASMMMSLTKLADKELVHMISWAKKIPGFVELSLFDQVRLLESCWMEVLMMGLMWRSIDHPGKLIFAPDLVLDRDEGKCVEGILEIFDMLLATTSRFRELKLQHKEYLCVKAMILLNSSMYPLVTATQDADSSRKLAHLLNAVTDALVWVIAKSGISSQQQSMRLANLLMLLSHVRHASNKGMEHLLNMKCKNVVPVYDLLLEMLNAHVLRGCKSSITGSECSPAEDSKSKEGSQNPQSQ
# Chain of Androgen receptor (Homo sapiens) (P10275 whole entry, looked up): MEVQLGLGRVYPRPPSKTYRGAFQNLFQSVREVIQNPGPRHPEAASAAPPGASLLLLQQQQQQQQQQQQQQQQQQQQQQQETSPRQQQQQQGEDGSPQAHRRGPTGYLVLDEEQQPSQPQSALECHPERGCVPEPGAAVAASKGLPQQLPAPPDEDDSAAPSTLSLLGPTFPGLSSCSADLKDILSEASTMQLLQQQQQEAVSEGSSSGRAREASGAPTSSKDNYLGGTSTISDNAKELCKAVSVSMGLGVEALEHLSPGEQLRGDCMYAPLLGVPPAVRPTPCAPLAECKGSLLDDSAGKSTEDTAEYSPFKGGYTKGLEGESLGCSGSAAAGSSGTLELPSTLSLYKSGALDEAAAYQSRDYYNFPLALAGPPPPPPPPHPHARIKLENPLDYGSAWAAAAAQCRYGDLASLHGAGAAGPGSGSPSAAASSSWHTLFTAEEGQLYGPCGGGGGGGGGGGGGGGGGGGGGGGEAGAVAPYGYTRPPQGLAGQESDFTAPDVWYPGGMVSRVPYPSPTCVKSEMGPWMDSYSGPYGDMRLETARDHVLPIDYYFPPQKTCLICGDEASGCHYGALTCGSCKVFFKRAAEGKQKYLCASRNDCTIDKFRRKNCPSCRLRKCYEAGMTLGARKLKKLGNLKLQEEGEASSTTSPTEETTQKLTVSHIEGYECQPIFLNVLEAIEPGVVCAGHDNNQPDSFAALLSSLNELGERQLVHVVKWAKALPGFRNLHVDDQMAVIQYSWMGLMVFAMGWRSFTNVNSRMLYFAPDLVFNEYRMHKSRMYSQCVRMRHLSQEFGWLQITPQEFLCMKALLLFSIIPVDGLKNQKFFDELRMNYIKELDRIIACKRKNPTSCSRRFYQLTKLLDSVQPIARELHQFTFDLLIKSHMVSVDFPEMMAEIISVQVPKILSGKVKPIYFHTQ
# Chain of Thyrotropin receptor (Homo sapiens) (P16473 whole entry, looked up): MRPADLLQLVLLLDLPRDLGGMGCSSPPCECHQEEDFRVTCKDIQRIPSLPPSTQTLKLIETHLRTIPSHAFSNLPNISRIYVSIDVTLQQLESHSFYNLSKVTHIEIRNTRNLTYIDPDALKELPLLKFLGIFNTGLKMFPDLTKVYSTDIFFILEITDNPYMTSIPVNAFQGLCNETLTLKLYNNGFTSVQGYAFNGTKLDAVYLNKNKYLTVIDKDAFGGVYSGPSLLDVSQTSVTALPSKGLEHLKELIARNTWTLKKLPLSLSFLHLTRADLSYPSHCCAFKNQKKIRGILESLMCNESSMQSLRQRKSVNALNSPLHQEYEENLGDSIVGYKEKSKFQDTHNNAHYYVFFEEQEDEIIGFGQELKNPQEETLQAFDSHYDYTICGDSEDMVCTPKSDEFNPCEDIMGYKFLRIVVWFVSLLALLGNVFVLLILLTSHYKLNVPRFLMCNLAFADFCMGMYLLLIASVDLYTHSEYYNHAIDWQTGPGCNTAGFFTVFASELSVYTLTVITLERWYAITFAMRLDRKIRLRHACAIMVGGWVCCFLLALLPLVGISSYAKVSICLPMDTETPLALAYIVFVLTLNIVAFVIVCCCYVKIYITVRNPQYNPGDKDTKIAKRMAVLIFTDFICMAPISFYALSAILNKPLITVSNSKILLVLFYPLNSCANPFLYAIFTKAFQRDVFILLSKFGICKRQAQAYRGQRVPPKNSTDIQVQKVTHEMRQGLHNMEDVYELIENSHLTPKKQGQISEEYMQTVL
# Chain of Thyrotropin-releasing hormone receptor (Homo sapiens) (P34981 whole entry, looked up): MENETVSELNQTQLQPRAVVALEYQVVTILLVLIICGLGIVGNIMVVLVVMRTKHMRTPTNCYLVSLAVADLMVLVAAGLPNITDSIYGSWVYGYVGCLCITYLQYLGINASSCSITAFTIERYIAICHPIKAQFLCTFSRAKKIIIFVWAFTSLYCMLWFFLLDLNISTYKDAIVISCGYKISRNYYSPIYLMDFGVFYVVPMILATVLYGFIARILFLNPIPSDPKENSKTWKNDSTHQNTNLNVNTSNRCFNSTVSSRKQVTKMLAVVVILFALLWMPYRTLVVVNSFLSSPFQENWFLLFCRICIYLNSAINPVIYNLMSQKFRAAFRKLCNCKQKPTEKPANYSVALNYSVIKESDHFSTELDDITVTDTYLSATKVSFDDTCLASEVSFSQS
# Chain of Estrogen receptor (Homo sapiens) (P03372 whole entry, looked up): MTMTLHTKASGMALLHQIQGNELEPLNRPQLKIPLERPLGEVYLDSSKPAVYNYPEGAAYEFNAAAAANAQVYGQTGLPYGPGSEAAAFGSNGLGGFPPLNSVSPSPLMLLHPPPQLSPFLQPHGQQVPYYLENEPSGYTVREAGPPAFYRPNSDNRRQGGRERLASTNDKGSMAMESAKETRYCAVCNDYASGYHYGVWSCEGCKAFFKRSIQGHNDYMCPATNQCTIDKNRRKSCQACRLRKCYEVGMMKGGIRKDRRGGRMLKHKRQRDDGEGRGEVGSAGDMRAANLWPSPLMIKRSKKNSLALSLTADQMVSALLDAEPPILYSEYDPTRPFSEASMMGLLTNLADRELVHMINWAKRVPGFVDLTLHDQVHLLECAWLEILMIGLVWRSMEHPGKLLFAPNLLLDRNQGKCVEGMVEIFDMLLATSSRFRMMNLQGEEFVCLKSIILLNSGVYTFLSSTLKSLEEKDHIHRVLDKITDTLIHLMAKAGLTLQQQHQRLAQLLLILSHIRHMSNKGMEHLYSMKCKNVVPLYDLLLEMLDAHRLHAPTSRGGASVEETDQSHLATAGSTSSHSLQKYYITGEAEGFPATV
# Chain of Progesterone receptor (Homo sapiens) (P06401 whole entry, looked up): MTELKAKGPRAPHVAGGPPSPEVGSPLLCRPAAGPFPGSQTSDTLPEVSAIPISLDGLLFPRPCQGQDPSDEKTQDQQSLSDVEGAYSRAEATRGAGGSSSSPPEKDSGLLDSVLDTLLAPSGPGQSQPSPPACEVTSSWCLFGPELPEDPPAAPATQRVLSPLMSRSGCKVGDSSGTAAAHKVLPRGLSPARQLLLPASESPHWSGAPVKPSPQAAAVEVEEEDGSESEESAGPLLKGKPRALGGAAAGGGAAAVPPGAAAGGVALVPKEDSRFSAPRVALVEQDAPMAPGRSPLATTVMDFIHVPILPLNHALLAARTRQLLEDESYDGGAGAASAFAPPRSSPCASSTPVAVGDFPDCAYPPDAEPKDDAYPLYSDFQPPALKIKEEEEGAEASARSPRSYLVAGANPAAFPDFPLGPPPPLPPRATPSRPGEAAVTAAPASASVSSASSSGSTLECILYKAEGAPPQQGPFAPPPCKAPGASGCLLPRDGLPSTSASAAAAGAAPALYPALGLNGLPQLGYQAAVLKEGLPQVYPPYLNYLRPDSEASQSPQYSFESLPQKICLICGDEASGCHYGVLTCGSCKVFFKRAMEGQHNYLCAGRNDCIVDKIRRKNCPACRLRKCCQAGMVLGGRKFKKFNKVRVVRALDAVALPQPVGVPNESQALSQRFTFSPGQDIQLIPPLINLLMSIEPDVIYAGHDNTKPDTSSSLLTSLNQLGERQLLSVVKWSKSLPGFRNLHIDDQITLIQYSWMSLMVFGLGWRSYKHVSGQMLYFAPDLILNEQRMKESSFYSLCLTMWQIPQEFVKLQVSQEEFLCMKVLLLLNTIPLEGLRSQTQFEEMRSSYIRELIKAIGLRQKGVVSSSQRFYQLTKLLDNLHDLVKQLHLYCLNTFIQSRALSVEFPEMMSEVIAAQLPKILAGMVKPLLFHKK
SMILES,Potency [1],Potency [2],Potency [3],Potency [4],Potency [5],Potency [6],outcome [7],Potency [8],Potency [9],Potency [10],Potency [11],Potency [12],Potency [13],Potency [14],Potency [15],outcome [16],Potency [17],Potency [18],Potency [19]
C=CC(=O)OCC(C)O (centres undefined),inactive,inactive,inactive,inactive,inactive,inactive,inactive,inactive,inactive,inactive,inactive,inactive,inactive,inactive,inactive,inactive,inactive,,
CCC(Br)(CC)C(=O)NC(N)=O,inactive,inactive,inactive,inactive,inactive,,inactive,inactive,inactive,inactive,inactive,inactive,,inactive,,inactive,inactive,inactive,
O=[N+]([O-])c1ccc(F)c([N+](=O)[O-])c1,inactive,inactive,27.6 µM (active),inactive,inactive,inactive,,inactive,30.9 µM (active),inactive,inactive,,,,inactive,,inactive,,
CC(C)N(C(=O)COc1nnc(C(F)(F)F)s1)c1ccc(F)cc1,inactive,inactive,inactive,,,inactive,inactive,inactive,inactive,,,inactive,,inactive,inactive,inactive,,,
CCC(COC(=O)c1cc(OC)c(OC)c(OC)c1)(c1ccccc1)N(C)C (centres undefined),inactive,inactive,inactive,inactive,,,,,,,,,,inactive,inactive,,inactive,inactive,
CN1C(=O)NC(=O)C(C)(C2=CCCCC2)C1=O (centres undefined),inactive,inactive,inactive,inactive,,,inactive,inactive,inactive,inactive,inactive,inactive,inactive,inactive,inactive,inactive,inactive,inactive,
O=C=Nc1ccc(Cl)cc1,inactive,inactive,inactive,2.43 µM (active),,inactive,,,inactive,,,,,inactive,,,inactive,inactive,
O=C(NC(=O)c1c(F)cccc1F)Nc1cc(Cl)c(Oc2ncc(C(F)(F)F)cc2Cl)c(Cl)c1,inactive,inactive,,,inactive,inactive,inactive,inactive,,inactive,,inactive,inactive,inactive,inactive,,,,
CN1C(=O)C(O)N=C(c2ccccc2)c2cc(Cl)ccc21 (centres undefined),inactive,inactive,inactive,inactive,inactive,inactive,,,inactive,,inactive,inactive,,inactive,inactive,inactive,,,
COC(=O)C(Cl)C(=O)OC,inactive,inactive,,inactive,inactive,inactive,inactive,inactive,inactive,,inactive,inactive,inactive,inactive,inactive,inactive,inactive,inactive,
O=C1C(Cl)C(CCl)CN1c1cccc(C(F)(F)F)c1 (centres undefined),inactive,inactive,inactive,,inactive,,inactive,inactive,inactive,inactive,30.6 µM (active),0.864 µM (active),inactive,inactive,,inactive,inactive,inactive,inactive
COc1ccc(-c2ccccc2)cc1NNC(=O)OC(C)C,inactive,inactive,,35.8 µM (active),,inactive,,,,,,,,inactive,inactive,inactive,inactive,63.7 µM (active),inactive
Nc1ccc(N=Nc2ccc(-c3ccc(N=Nc4c(S(=O)(=O)O)cc5cc(S(=O)(=O)O)c(N=Nc6ccccc6)c(O)c5c4N)cc3)cc2)c(N)c1,inactive,inactive,17.6 µM (active),,inactive,inactive,,,15.7 µM (active),inactive,inactive,inactive,inactive,inactive,inactive,inactive,,,
CS/C(C)=N/OC(=O)N(C)SN(C)C(=O)O/N=C(\C)SC,inactive,inactive,,,inactive,inactive,inactive,,,,inactive,inactive,,inactive,inactive,inactive,,,
Nc1nc(N)nc(N)n1,inactive,inactive,inactive,inactive,inactive,,inactive,inactive,,inactive,inactive,inactive,inactive,inactive,inactive,inactive,inactive,inactive,
NCCCNCCCN,inactive,inactive,inactive,,,,inactive,inactive,inactive,inactive,inactive,inactive,inactive,inactive,inactive,inactive,inactive,inactive,
CCCCN=C=O,inactive,inactive,inactive,inactive,inactive,,inactive,inactive,inactive,inactive,inactive,,inactive,inactive,inactive,inactive,inactive,inactive,
CCCCCCCCCCOC(=O)c1ccccc1C(=O)OCCCCCCCCCC,inactive,,inactive,inactive,inactive,inactive,inactive,inactive,,,inactive,inactive,inactive,inactive,inactive,inactive,inactive,,inactive
NC(=O)C(Cl)(Cl)Cl,inactive,,inactive,inactive,inactive,inactive,inactive,inactive,inactive,inactive,inactive,inactive,,inactive,inactive,inactive,inactive,inactive,
